# Test results as given in PubChem BioAssay (NCATS).
# Results filed as inconclusive are left out. Active and inactive are the calls of the source. Calls follow the shape of the dose curve; as a rule, active = well fitted cell-killing curve with a large enough effect; inconclusive = small, poorly fitted or top-dose-only effect, or effect the other way; inactive = flat fitted curve, though single readings scatter.
# Tested on: Tov112D
# Assay: Primary qHTS to identify gynecologic anti-cancer compounds using libraries of approved drugs and bioactive compounds (AID 1345084); also: nearly all actives have a fitted effect of over 55% in size
# Settings: Gynecologic cancer cell panel viability, ATPlite luminescence, 48 h; series mostly up to 57.5 µM; activity change, negative = cytotoxicity: at the top concentration
# Summary of the method: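 48 h compound exposure at 37 C, 5% CO2; five-point qHTS. ATPlite luminescence readout of cell ATP.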
# % is scaled to controls: 0 for no effect and ±100 for the full control effect; potency is read from the fitted curve at half-maximal effect.
SMILES,"activity change, negative = cytotoxicity",Potency
CN[C@@H]1[C@@H](O)[C@@H](O[C@@H]2[C@@H](O)[C@H](O[C@H]3O[C@@H]([C@@H](C)NC)CC[C@H]3N)[C@@H](N)C[C@H]2N)OC[C@]1(C)O,16% (inactive),
C[N+]1(C)[C@@H]2CC[C@H]1CC(OC(=O)C(O)c1ccccc1)C2 (stereo partly drawn),7.88% (inactive),
CCNC(=O)[C@@H]1CCCN1C(=O)[C@H](CCCN=C(N)N)NC(=O)[C@H](CC(C)C)NC(=O)[C@@H](CC(C)C)NC(=O)[C@H](Cc1ccc(O)cc1)NC(=O)[C@H](CO)NC(=O)[C@H](Cc1c[nH]c2ccccc12)NC(=O)[C@H](Cc1cnc[nH]1)NC(=O)[C@@H]1CCC(=O)N1,0.487% [at 25.3 µM] (inactive),
CC(CCC1(O)OC2CC3C4CC=C5CC(O[C@@H]6O[C@H](CO)[C@@H](O[C@@H]7O[C@H](CO)[C@@H](O)[C@H](O)[C@H]7O)[C@H](O)[C@H]6O[C@@H]6O[C@@H](C)[C@H](O)[C@@H](O)[C@H]6O)CCC5(C)C4CCC3(C)C2C1C)CO[C@@H]1O[C@H](CO)[C@@H](O)[C@H](O)[C@H]1O (stereo partly drawn),7.99% [at 11.6 µM] (inactive),
CN([C@H]1c2cc(OCCCC(F)(F)F)ccc2OC(C)(C)[C@@H]1O)S(C)(=O)=O,0.898% (inactive),
CC1(CO)CCCC2(C)C1C(OC(=O)c1ccccc1)C=C1C(=O)OCC12O (stereo not drawn),-6.76% [at 38.5 µM] (inactive),
Cn1c(NC[C@@H](N)Cc2ccccc2)nc(-c2ccncc2)c(-c2ccc3ccccc3c2)c1=O,9.09% (inactive),
CCCCC(=O)N(Cc1ccc(-c2ccccc2-c2nn[nH]n2)cc1)C(C(=O)O)C(C)C (stereo not drawn),13.1% (inactive),
COc1ccc(NS(=O)(=O)c2sc3ccc(Cl)cc3c2C)cc1N1CCNCC1,6.9% (inactive),
CCCCc1nc(Cl)c(CO)n1Cc1ccc(-c2ccccc2-c2nnn[nH]2)cc1,10.4% (inactive),
CCC(=O)c1cc(-c2ccc(Cl)cc2)n(-c2ccc(S(N)(=O)=O)cc2)c1C,-4.16% (inactive),
Cc1nnsc1C(=O)Nc1ccc(-n2nc(C(F)(F)F)cc2C(F)(F)F)cc1,-1.68% (inactive),
Cc1cc(C)c(NC(=O)N(Cc2ccc3c(c2)Cc2ccccc2-3)C2CCCCCC2)c(C)c1,4.44% (inactive),
Fc1ccccc1CNCc1ccc(-c2ccnc3[nH]ccc23)cc1,-8.44% (inactive),
CN(Cc1ccc(C(=O)O)cc1)c1ccc(OCc2c(-c3c(Cl)cccc3Cl)noc2C2CC2)nc1C(F)(F)F,-8.95% (inactive),
Cc1nc(C)c2c(n1)N(Cc1ccc(-c3ccccc3-c3nn[nH]n3)cc1)C(=O)CC2,13.9% (inactive),
N#C[C@@H]1C[C@@H]2C[C@@H]2N1C(=O)[C@@H](N)C12CC3CC(CC(O)(C3)C1)C2,-0.754% (inactive),
CS(=O)(=O)c1ccc(-c2cn3ccccc3n2)cc1,,7.94 µM (active)
CCCCOc1ccc(-c2cncc(C(=O)NCc3cccnc3N3CCOCC3)c2)cc1Cl,-0.811% (inactive),
CC[C@H]1OC(=O)[C@H](C)[C@@H](O[C@H]2C[C@@](C)(OC)[C@@H](O)[C@H](C)O2)[C@H](C)[C@@H](O[C@@H]2O[C@H](C)C[C@H](N(C)C)[C@H]2O)[C@](C)(O)C[C@@H](C)/C(=N/OCOCCOC)[C@H](C)[C@@H](O)[C@]1(C)O,11.2% (inactive),
C[C@@H](O[C@H]1OCCN(Cc2n[nH]nc2CN(C)C)[C@H]1c1ccc(F)cc1)c1cc(C(F)(F)F)cc(C(F)(F)F)c1,3.95% (inactive),
Cc1cc(CN)cc(C)c1NC(=O)c1ccc(-c2cc(Cl)ccc2Cl)o1,1.62% (inactive),
CCCCc1nc(C)c(CC(=S)N(C)C)c(=O)n1Cc1ccc(-c2ccccc2-c2nn[nH]n2)cc1,9.57% (inactive),
CC(=O)N1CCN([C@H]2CCN(C(=O)N(C)[C@H](C)c3cc(C(F)(F)F)cc(C(F)(F)F)c3)[C@@H](c3ccc(F)cc3C)C2)CC1,5.4% (inactive),
CC1(C)SC2C(NC(=O)[C@H](C(=O)O)c3ccsc3)C(=O)N2C1C(=O)O (stereo partly drawn),14.4% (inactive),
COc1c(N2CC3CCCNC3C2)c(F)cc2c(=O)c(C(=O)O)cn(C3CC3)c12 (stereo not drawn),16.2% (inactive),
CO[C@@H]1[C@@H](O[C@H]2O[C@@H](C)[C@H](O[C@@H]3C[C@](C)(O)[C@H](O)[C@@H](C)O3)[C@@H](N(C)C)[C@@H]2O)[C@@H](CC=O)C[C@@H](C)[C@@H](O[C@H]2CC[C@H](N(C)C)[C@H](C)O2)/C=C/C=C/C[C@@H](C)OC(=O)C[C@H]1O,10.1% (inactive),
Cc1ccn(-c2cc(Cl)ccc2[C@@H](Oc2cc(-c3ccc(C[C@H](N)C(=O)O)cc3)nc(N)n2)C(F)(F)F)n1,7.26% (inactive),
